Source: PubChem BioAssay (NCATS)
Results filed as inconclusive are left out. The source made the active and inactive calls. Calls follow the shape of the dose curve; as a rule, active = well fitted inhibition curve with a large enough effect; inconclusive = small, poorly fitted or top-dose-only effect; inactive = flat fitted curve, though single readings scatter.

test system: CRL-7250; experiment: qHTS assay to identify novel small-molecules to repurpose for Merkel cell carcinoma treatment (AID 1296009); conditions: MCC and control cell lines, CellTiter-Glo viability, 72 h; series mostly up to 92 µM; activity change, negative = cytotoxicity: at the top concentration; also: nearly all actives have a fitted effect of over 60% in size
Summary of the method: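 CellTiter-Glo luminescence after 72 hr compound exposure at 37 degree celsius gave cell viability. Libraries NPC and MIPE were run as 8- and 11-point dose responses; RLUs normalized to DMSO (negative) and no-cell (cytotoxicity) controls.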

Compound | outcome
CN(C)CCn1cc(S(=O)(=O)c2cccc(F)c2)c2cccnc21 | inactive
COc1cc(CCc2ccccc2)c(C(=O)O)c2c1CC(C(C)(C)O)O2 (stereo not given) | inactive
C[C@@H]1O[C@@H](O[C@@H]2[C@@H](O)[C@H](O[C@H]3CC[C@@]4(C)C(CC[C@]5(C)C4CC=C4[C@@H]6CC(C)(C)CC[C@]6(C(=O)O[C@@H]6O[C@H](CO)[C@@H](O)[C@H](O)[C@H]6O)CC[C@]45C)C3(C)C)O[C@H](C(=O)O)[C@H]2O)[C@H](O)[C@H](O)[C@H]1O (stereo not given in full) | inactive [at 9.27 µM]
CCNC(=O)C1CC(F)(c2ccc(CN3CCCC3)c(F)c2)C1 (stereo not given) | inactive
COC(=O)C(CC1CCCC1)c1ccc(S(C)(=O)=O)cc1 (stereo not given) | inactive
COc1cc([C@H]2OC[C@]3(OC(C)=O)[C@@H](c4ccc(O[C@@H]5O[C@H](CO)[C@@H](O)[C@H](O)[C@H]5O)c(OC)c4)OC[C@H]23)ccc1O | inactive [at 17.4 µM]
C/C=C(\C)C(=O)OCC1OC(OC2OC(CO)C(O)C(O)C2O)C(O)C(O)C1O (stereo not given) | inactive [at 17.4 µM]
OC/C=C/C=C/[C@H]1Cc2cc(O)cc(O)c2O1 | inactive
COC(=O)C1=COC(O[C@@H]2O[C@H](COC(=O)/C=C/c3ccc(O)cc3)[C@@H](O)[C@H](O)[C@H]2O)C2C(CO)=CCC12 (stereo not given in full) | inactive [at 17.4 µM]
Cc1cc(-c2nncc3c(C(C)(C)C)c(OCc4ncnn4C)nn23)no1 | inactive
COc1cc(C(=O)OC[C@@]2(O)CO[C@@H](O[C@H]3[C@H](Oc4ccc(O)cc4)O[C@H](CO)[C@@H](O)[C@@H]3O)[C@@H]2O)cc(OC)c1O | inactive [at 17.4 µM]
Cc1c(CN(C)C(=O)/C=C/c2cnc3c(c2)CCC(=O)N3)oc2ccccc12 | inactive
CC1(C)O[C@@]2(C)CC[C@@H]1C[C@@H]2OC1OC(CO)C(O)C(O)C1O (stereo not given in full) | inactive
CNC(=O)c1ccc2cc([C@@]3(O)CCn4cncc43)ccc2c1 | inactive
CC1CCC23COC(=O)C2=CC(O)CC3C1(C)CCC1=CC(=O)OC1O (stereo not given) | inactive
C/C(=C\CCC(C)CCO)C(=O)O[C@@H]1[C@@H](O)[C@H](OC2OC=C(C(=O)O)C3CCC(C)(O)C23)O[C@H](CO)[C@H]1O (stereo not given in full) | inactive [at 17.4 µM]
C=C1CC/C=C(/CO)C(=O)C[C@@H]2[C@@H]1CC2(C)C | inactive
COc1cc(CC2COC(c3ccc(OC4OC(CO)C(O)C(O)C4O)c(OC)c3)C2CO)ccc1O (stereo not given) | inactive [at 17.4 µM]
CC(=O)c1cc2c(cc1O)OC(C)(C)C=C2 | inactive
COc1cc2c(c(O)c1OC/C=C(\C)CC/C=C(/C)CCC=C(C)C)CN(C(CCC(=O)O)C(=O)O)C2=O (stereo not given) | inactive [at 17.4 µM]

Compound | outcome
CC1(C)CCC[C@@]2(C)[C@H]1[C@H](O)C=C1COC(=O)[C@@]12O | inactive
CC1(C)CC[C@]2(C(=O)O)CC[C@]3(C)C(=CCC4[C@@]5(C)C[C@@H](O)[C@H](O)[C@@](C)(CO)C5[C@H](O)C[C@]43C)[C@@H]2C1 (stereo not given in full) | inactive [at 17.4 µM]
CC1(C)CCC(C)(C)c2cc3c(cc21)Sc1ccccc1N=C3c1ccc(C(=O)O)cc1 | inactive
COC(=O)C1=COC(OC2OC(CO)C(O)C(O)C2O)C2C(C)CC(=O)C12O (stereo not given) | inactive [at 17.4 µM]
NC(=O)C(O[C@@H]1O[C@H](CO[C@@H]2O[C@H](CO)[C@@H](O)[C@H](O)[C@H]2O)[C@@H](O)[C@H](O)[C@H]1O)c1ccccc1 (stereo not given in full) | inactive [at 17.4 µM]
COCC1OC(n2cnc3c(=O)[nH]cnc32)C(O)C1O (stereo not given) | inactive
CC/C(=C(\c1ccc(O)cc1)c1ccc(OCCNC)cc1)c1ccccc1 | inactive
COC(=O)[C@@H]1C2CC3c4[nH]c5ccccc5c4CCN3CC2CC[C@@H]1O (stereo not given in full) | inactive
CCCC(=O)Nc1cccc(NC(=O)c2ccccc2Br)c1 | inactive
CC(C)c1ccc(NC(=O)Cn2cnc3c2c(=O)n(C)c(=O)n3C)cc1 | inactive
CC1(C)CC2C3=CCC4C5(C)CCC(OC6OC(CO)C(O)C(OC7OC(CO)C(O)C(OC8OC(CO)C(O)C(OC9OC(COC%10OC(CO)C(O)C(O)C%10O)C(O)C(O)C9O)C8O)C7O)C6O)C(C)(C)C5CCC4(C)C3(C)CCC2(C(=O)O)CC1O (stereo not given) | inactive [at 9.27 µM]
C[C@@H]1O[C@@H](O[C@H]2[C@H](O[C@H]3CC[C@@]4(C)C(CC[C@]5(C)C4CC=C4[C@@H]6CC(C)(C)CC[C@]6(C(=O)O[C@@H]6OC[C@H](O)[C@H](O)[C@H]6O[C@@H]6O[C@@H](C)[C@H](O[C@@H]7O[C@H](CO)[C@@H](O)[C@H](O)[C@H]7O)[C@H](O)[C@H]6O)[C@H](O)C[C@]45C)C3(C)C)O[C@H](CO)[C@@H](O[C@@H]3OC[C@@H](O)[C@H](O)[C@H]3O)[C@@H]2O)[C@H](O)[C@H](O)[C@H]1O (stereo not given in full) | inactive [at 9.27 µM]
CC1CCC2(CO)C(C(=O)O)=CCCC2C1(C)CCc1ccoc1 (stereo not given) | inactive
COc1cc(/C=C/C(=O)O[C@H]2[C@H](OC(=O)/C=C/c3cc(OC)c(O)c(OC)c3)O[C@H](CO[C@@H]3O[C@H](CO)[C@@H](O)[C@H](O)[C@H]3O)[C@@H](O)[C@@H]2O)ccc1O | inactive [at 17.4 µM]
CCOC(=O)[C@H](CCc1ccccc1)N[C@@H](C)C(=O)N1C2CCCCC2C[C@H]1C(=O)O (stereo not given in full) | inactive
COc1cc2c(cc1O)CC(O)(CO)C(CO)C2c1ccc(OC2OC(CO)C(O)C(O)C2O)c(OC)c1 (stereo not given) | inactive [at 17.4 µM]
C/C(=C\CCC1(C)C2CC3C(C2)C31C)C(=O)O (stereo not given) | inactive
CCCCc1ccc(NS(=O)(=O)c2ccc(F)cc2)cc1 | inactive
C[C@H](N)C(=O)N[C@@H](Cc1ccc(O)cc1)C(=O)N1CCC[C@H]1C(=O)NCC(=O)N[C@@H](CCCCN)C(=O)N[C@@H](Cc1ccccc1)C(N)=O | inactive [at 9.27 µM]
O=C(O)c1cccc(C(=O)CCC2OC(n3cnc4c(=O)[nH]cnc43)C(O)C2O)c1 (stereo not given) | inactive [at 17.4 µM]
